# Only some compounds are listed: those with a hit (about 10% of all), similar ones and a draw of the others.
# KB-V1 MDR tox – KB-V1 MDR subline cytotoxicity; KB-V1 MDR cells viability, CellTiter-Glo, 72 h; AID 1347076; Potency, µM (doses to about 46.1 µM), most hits filed as cytotoxic; 400,000 compounds, 3.4% hits; further: on the % scale 0 is the no-effect control and ±100 the full control effect; nearly all actives have a fitted effect of over 60% in size
#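 qHTS viability screen in drug-selected KB-V1 MDR cells: 72 h compound treatment at 37 degrees C, ATP luminescence end point.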
# KB-3-1 cytotox – KB-3-1 parental cell cytotoxicity; KB-3-1 viability, CellTiter-Glo ATP luminescence, 72 h; Potency, µM (highest dose often 46.1 µM), usual class: cytotoxic; 400,000 compounds, 1.4% hits; AID 1347075; further: on the % scale 0 is the no-effect control and ±100 the full control effect; nearly all actives have a fitted effect of over 60% in size
#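 Cytotoxicity in the drug-sensitive parental line KB-3-1 was scored as loss of CellTiter-Glo luminescence following 72 h incubation with compound. Values come from curve fitting of normalized concentration-response data.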
# RORgamma inh – inhibitors of mouse ROR gamma transcriptional activity; Drosophila S2 Gal4-RORgamma UAS-luciferase reporter, 20 h; Potency, µM (highest dose often 53.6 µM), inactives show top-dose activity change, negative = inhibition, actives largely listed as inhibitors; 310,000 compounds, 5.4% hits; further: on the % scale 0 is the no-effect control and ±100 the full control effect; nearly all actives have a fitted effect of over 60% in size
# Target sequence (P51450 whole entry, looked up, the tested form may be a part): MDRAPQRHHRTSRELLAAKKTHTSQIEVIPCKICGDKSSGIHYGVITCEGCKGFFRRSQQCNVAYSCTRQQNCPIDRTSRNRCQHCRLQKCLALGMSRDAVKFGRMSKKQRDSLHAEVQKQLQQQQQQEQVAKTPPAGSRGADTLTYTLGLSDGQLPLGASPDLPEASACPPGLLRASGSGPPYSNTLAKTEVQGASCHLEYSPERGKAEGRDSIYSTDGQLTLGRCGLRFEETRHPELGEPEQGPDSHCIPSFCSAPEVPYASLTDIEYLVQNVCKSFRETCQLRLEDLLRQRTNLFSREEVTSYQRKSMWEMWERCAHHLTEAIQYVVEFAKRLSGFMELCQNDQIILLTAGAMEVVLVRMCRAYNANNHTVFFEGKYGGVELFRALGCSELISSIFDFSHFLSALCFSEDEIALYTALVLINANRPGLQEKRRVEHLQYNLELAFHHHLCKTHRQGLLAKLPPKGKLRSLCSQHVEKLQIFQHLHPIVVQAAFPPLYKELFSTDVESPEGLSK
#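 In this cell-based reporter format, copper sulfate (700 uM final) drives Gal4–ROR gamma fusion expression from a metallothionein promoter in Drosophila Schneider cells; compounds preincubated 1 hr, reporter read after 20 hr at ambient temperature.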
# SW480 rereplic – inducers of DNA re-replication in SW480 colon cancer cells; 340,000 compounds, 1.8% hits; SW480 DNA re-replication, Hoechst DNA content imaging, 48 h; Potency, µM (top dose mostly 46.1 µM), for the others: at the highest dose re-replication activation, hits mostly activators; further: % of control where 0% means no effect; nearly all actives have a fitted effect of over 55% in size
#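 First, 250 cells per well were seeded. Next, compound or vehicle (23 nL) was pinned in, plates sat 48 hr at 37 C. Finally Hoechst was added for 40 min before fluorescence scanning.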
# MCF10A rereplic – induces DNA re-replication in MCF 10a normal breast cells. 350,000 compounds, 2.9% hits. MCF 10A DNA re-replication, Hoechst nuclear intensity, 48 h. Potency, µM (highest dose often 46.1 µM), for inactives: top-dose activity, positive = re-replication, hits mostly activators; further: % of control where 0% means no effect; nearly all actives have a fitted effect of over 50% in size
# Gal4-VP16 FLuc – Gal4-VP16 reporter inhibition counter-screen. Drosophila S2 Gal4-VP16 UAS-luciferase, luminescence, 20 h. Potency, µM (titrated, usually from 53.6 µM), inactives show top-dose activity, negative = inhibition, hits mostly inhibitors. 310,000 compounds, 3.5% hits;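 further: Gal4-VP16 expression switched on by copper sulfate through the metallothionein promoter; on the % scale 0 is the no-effect control and ±100 the full control effect; nearly all actives have a fitted effect of over 50% in size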
# Starred values were filed as active, the others as inactive; i = inactive; ? = inconclusive; · = no result shown; ! = not confirmed by another sample; [ ] = dose if it differs, or a comment. The call rests on the fitted dose curve; in most records, active means well fitted curve in the direction sought with a large enough effect; inconclusive means small, poorly fitted or top-dose-only effect, or another doubt; inactive means no such curve, though single readings can be large; an effect the other way counts as inactive or inconclusive. Potency means the concentration at half of the fitted maximal effect.
SMILES,KB-V1 MDR tox,KB-3-1 cytotox,RORgamma inh,SW480 rereplic,MCF10A rereplic,Gal4-VP16 FLuc
CCOc1ccc(C(=O)CCC(=O)O)cc1,i,i,-18%,-13%,5%,-8%
Cc1cnc(NC(=O)CSc2ncc(-c3ccccc3)n2Cc2ccco2)s1,21µM*,i,11µM*,2%,?,-29%
O=C(Cc1cccs1)Nc1nnc(-c2ccccc2)s1,i,i,4%,-19%,0.65µM*,2%
COc1cc(C(=O)c2cocc2C(=O)c2ccc3c(c2)OCO3)cc(OC)c1OC,1.2µM*,?,-14%,1.8µM*,?,5%
COc1ccc(NC(=O)/C(Cl)=C(/Cl)S(=O)(=O)Cc2ccc(C)cc2)cn1,?,6.5µM*,4.5µM*,2.6µM*,?,3.2µM*
COc1ccc(OC)c(NC(=O)N2c3ccccc3Sc3ccccc32)c1,i,i,·,·,·,·
CCOC(=O)Cn1c(=O)n(CC2CCCO2)c2nc(-c3cc(OC)ccc3OC)nc(C(N)=O)c21 (centres undefined),?,i,·,·,·,·
FC(F)C(F)(F)Oc1cccc(Nc2nccn3c(-c4cccc5ccccc45)cnc23)c1,?,i,·,·,·,·
COc1ccccc1NC(=S)N1CCN(c2cccc(C)c2C)CC1,i,?,11µM*,-4%,0%,11µM*
CCOc1cc(C(=O)NCCN2C(=O)S/C(=C\c3cccnc3)C2=O)cc(OCC)c1OCC,i,i,18%,23%,-7%,22%
O=C(O)CC1S/C(=N/N=C/C=C/c2ccccc2)NC1=O (centres undefined),i,i,?,-2%,-3%,-3%
CCN(CC)c1ccc(/C=C2\C=Cc3ccccc32)cc1,i,?,·,·,·,·
COc1cccc(NC(=S)NCCN2CCOCC2)c1,i,i,-25%,-1%,1%,8%
O=C(Nc1ccc2ccccc2c1)[C@H]1C[C@@H]1[C@H](NP(=O)(c1ccccc1)c1ccccc1)c1ccccc1,·,·,-4%,·,·,-6%
c1ccc2cnccc2c1,i,i,·,·,·,·
C(=C\c1c[nH]c2ccccc12)/c1ccc2ccccc2n1,i,i,·,·,·,·
COC(=O)c1ccccc1NC(=O)Cn1nnc(-c2ccc(OC)cc2)n1,15µM*!,i,5%,-2%,16%,-8%
O=[N+]([O-])c1cc(/C=N/O)ccc1Oc1cccc(Cl)c1,i,i,-10%,?,-9%,9%[10 µM]
Cc1noc(C)c1CSc1nc2ccccc2c(=O)n1-c1ccc(F)cc1F,21µM*,7.3µM*,-6%,?,13µM*,-3%
Cn1c(=O)oc2cc(S(=O)(=O)N3CCCC(C(=O)NC4CCCc5ccccc54)C3)ccc21 (centres undefined),?,5.8µM*,?,-2%,1%,0.1µM*
O=C(N/N=C/c1ccccn1)c1cc(-c2ccncc2)nc2ccccc12,i,i,8.9µM*,-3%,?,?
CCCCn1c(SCC(=O)c2c(N)n(C3CC3)c(=O)[nH]c2=O)nc2cc(S(N)(=O)=O)ccc21,i,i,·,-1%,4%,·
CC1(C)CC(=O)C=C(c2ccccc2-c2ccc3cc[nH]c3c2)C1=O,?,i,·,·,·,·
O=C(Cc1ccccc1)NC(c1ccco1)c1cc(Cl)c2cccnc2c1O (centres undefined),i,i,·,·,·,·
COc1cc(C(=O)Nc2ccc(C)cc2)c2ccccc2n1,?,0.82µM*,-18%,21µM*,5.8µM*,-7%
SMILES,KB-V1 MDR tox,KB-3-1 cytotox,RORgamma inh,SW480 rereplic,MCF10A rereplic,Gal4-VP16 FLuc
CCC(C)[C@H]1CNC(=S)N1CCC12CC3CC(CC(C3)C1)C2 (some centres undefined),i,i,0.89µM*,-9%,15%,2.8µM*
CCOCCc1nn2c(=O)cc(COC(=O)c3ccccc3Br)nc2s1,i,i,·,·,·,·
CCOc1ccc(-c2nc(CSCC(=O)N3CCN(c4cccc(C(F)(F)F)c4)CC3)c(C)o2)cc1,18µM*,?,·,·,·,·
FC(F)Sc1ccc(NC(=S)NCc2ccccc2)cc1,?,i,11µM*,18%,?,?
COc1cc(C(=O)OCCCc2cc3ccccc3c(=O)o2)cc(OC)c1OC,i,i,·,-4%,-7%,·
Cc1ccc(CN2C(=O)C3(SCC(=O)N3c3ccc(C)c(C)c3)c3ccccc32)cc1 (centres undefined),18µM*,21µM*,·,·,·,·
O=C(CCCSc1nc2ccccc2s1)NCc1ccco1,i,i,14µM*,-4%,27%,11µM*
CCCCNC(=S)N/N=C/c1ccc(C#N)cc1,i,i,11%,20%,10%,?
CCOc1ccccc1OCCCCCc1c(C)n[nH]c1C,2.9µM*,21µM*,?,?,6%,?
Cc1c(CCOC(=O)CC23CC4CC(CC(C4)C2)C3)sc[n+]1CC(=O)c1ccccc1,i,?,?,-12%,?,4.5µM*
CCOc1ccc(-c2cc3c(=O)n(Cc4nc(-c5ccc(OCC)c(OC)c5)oc4C)ccn3n2)cc1Cl,i,i,·,·,·,·
C=CCN(CC=C)c1cnn(-c2nc3ccccc3[nH]2)c(=O)c1Cl,4.1µM*,i,20%,13%,29%,-3%
COC(=O)c1cccc(CN2C(=O)C(C)Sc3ccc(C(C)=O)cc32)c1 (centres undefined),i,i,·,·,·,·
O=C(COc1ccc(C(=O)c2ccc(F)cc2)cc1)NCc1ccc(F)cc1,9.2µM*,4.1µM*,17%,15µM*,1.5µM*,-19%
Cc1ccc(O)c(N=Cc2cc(Cc3ccccc3)cc([N+](=O)[O-])c2O)c1,i,i,13µM*,-8%,?,-17%[10 µM]
CC(=O)OC1C=C[C@]2(C)C(CC(OC(C)=O)[C@@]3(C)C4=CC(=O)OC(c5ccoc5)[C@]4(C)CCC23)C1(C)C (some centres undefined),·,·,-28%,·,·,-1%
CC(/C=C1\SC(=S)N(CCC(=O)Nc2ccc(O)cc2)C1=O)=C\c1ccccc1,i,?,14µM*,?,26%,14µM*
O=c1oc2cc(Oc3ccc(C(F)(F)F)cc3[N+](=O)[O-])ccc2c2c1CCC2,21µM*,i,-12%,0%,?,-2%
CCN1C/C(=C/c2cccs2)c2nc3ccccc3c(C(=O)O)c2C1,i,i,2%,0%,10%,1%
CCOC(=O)c1cnc2c(Cl)cc(Cl)cc2c1Nc1ccccc1OC,?,i,·,·,·,·
CCc1cccc(C)c1NC(=O)COC(=O)c1c2c(nc3ccccc13)/C(=C\c1cccs1)CCC2,15µM*,i,?,18µM*,10µM*,-24%

# Bioassay records deposited in PubChem BioAssay by National Center for Advancing Translational Sciences (NCATS).
